From PubChem BioAssay
This is a sample that favours compounds with a hit; in the whole collection about 1.8% have one here.
Imprint erasure – inducers of genomic imprint erasure in mouse ES cells | mouse ES Peg3-LacZ reporter, beta-gal luminescence, 40 h | Potency, µM (highest dose often 60.7 µM), for the others: at the top dose activity change, positive = activation, usual class: activators | actives 0.02% (n = 110,000) | AID 1948
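Each well holds 300 Peg3LacZ-Neo (maternal) female ES cells incubated 40 h at 37C, 5% CO2. LacZ is measured by BetaGlo luminescence, with AC50 and maximum efficacy derived from dose-response curves.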
p53ts 39C kill – cytotoxicity in p53ts cells at nonpermissive temperature; H1299-p53A138V viability at 39C, ATP luminescence, 24 h; Potency, µM (doses to about 46.1 µM), inactives show top-dose activity change, negative = cell killing, actives largely listed as cytotoxic; actives 1.5% (n = 130,000); also: % is scaled to controls: 0 for no effect and ±100 for the full control effect; nearly all actives have a fitted effect of over 55% in size
p53ts 32C tox – kills p53ts cells at the permissive temperature. Potency, µM (series often up to 46.1 µM), for inactives: at the highest dose activity change, negative = cytotoxicity, actives largely listed as cytotoxic. H1299-p53A138V at 32C, ATP luminescence viability, 24 h. actives 0.93% (n = 130,000);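 also: 0% = DMSO and -100% = full killing by reference compound; nearly all actives have a fitted effect of over 55% in size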
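Viability by ATPlite luminescence after 24 h compound treatment (up to 46 uM) at the permissive 32C. Cells are H1299 carrying p53 A138V. Scale runs from DMSO basal to 100 uM tamoxifen as full kill; AC50 from Hill fits.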
An asterisk follows results filed as active; ? = inconclusive; nt = not tested or not shown; [ ] = dose if it differs, or a comment. Calls follow the shape of the dose curve; as a rule, active = well fitted curve in the direction sought with a large enough effect; inconclusive = small, poorly fitted or top-dose-only effect, or another doubt; inactive = no such curve, though single readings can be large; an effect the other way counts as inactive or inconclusive. Potency is read from the fitted curve at half-maximal effect.

SMILES	Imprint erasure	p53ts 39C kill	p53ts 32C tox
CSc1ccc2c(c1)N(CCC1CCCCN1C)c1ccccc1S2 (stereo not drawn)	-32%	13µM*	nt
CC(=O)N1CCCc2cc(S(=O)(=O)N3CCC(C(=O)NCc4ccccc4Cl)CC3)ccc21	-13%[10.9 µM]	-14%	16%
CCC(Sc1nnc2c3ccccc3n(C)c2n1)C(=O)Nc1nnc(C(C)C)s1 (stereo not drawn)	8%[10.9 µM]	10%	1%
O=S(=O)(c1ccc2[nH]c3c(c2c1)CCCCC3)N1CCN(c2cccc(Cl)c2)CC1	-5%[10.9 µM]	-5%	4%
CCCCCCCC1=CC2=CC(=O)C(C)(O)C(=O)C2=CN1CCCC (stereo not drawn)	nt	2%[9.22 µM]	0%[9.22 µM]
Cc1oc2ccc(O)c(CN3CCCC3)c2c1C(=O)Nc1ccccc1	-7%[10.9 µM]	-7%	14%
CN(Cc1ccco1)c1cc(-c2cccc(C#N)c2)ncn1	-7%	-7%	3%
Cn1cc(-c2nc3cnc(OCc4ccccc4)nc3n(CCC#N)c2=O)c2ccccc21	-1%	8%	5%
COc1ccc(NC(=O)c2oc3ccc(S(=O)(=O)N4CCCCC4)cc3c2C)cc1Cl	-9%[10.9 µM]	-20%	2%
O=C1CC(c2ccccc2)Cc2nc(NCc3ccco3)ncc21 (stereo not drawn)	-62%	7.9µM*	6.3µM*
CC(C)c1ccccc1S(=O)(=O)c1cc(N)c2ncccc2c1[N+](=O)[O-]	-22%	3.2µM*	11%
CC(C)(C)c1ccc(C(=O)/C=C2\NC(=O)CS2)cc1	-57%	7.9µM*	10µM*
Cc1cc(/C=C2/C(=O)NN(c3ccccc3)C2=O)c(C)n1-c1cccc(O)c1	nt	13µM*	nt
Cc1cc(-c2ccc(N=Nc3cc(S(=O)(=O)O)c4ccccc4c3N)c(C)c2)ccc1N=Nc1cc(S(=O)(=O)O)c2ccccc2c1N	0%	-4%	8%[1.84 µM]
CCn1c(/C(C#N)=C/c2ccccc2Cl)nc2ccccc21	-11%[10.9 µM]	?	-21%
O=c1c2c(nc3c(-c4cccc5ccccc45)c[nH]n13)CCC2	?	-19%	?
COc1ccc(-c2cc3nc4n(c(=O)c3s2)CCC4)cc1	-89%	5µM*	5µM*
CC(=O)Nc1ccc2c(c1)/C(=C/c1ccc([N+](C)(C)C)cc1)c1ccccc1-2	-4%[10.9 µM]	6%[9.22 µM]	4%[9.22 µM]
CCc1ccc(N2CC(C)Cn3c2nc2c3c(=O)n(CC(=O)O)c(=O)n2C)cc1 (stereo not drawn)	-9%[10.9 µM]	19%	-4%
Cc1nc(N2CCOCC2)c2nc(-c3ccccc3)n(CCN(C)C)c2n1	0%	0%	-6%
CCOc1ccc(-c2cc(C(=O)NCCc3ccccc3)c3c(-c4ccc(C)cc4)[nH]nc3n2)cc1	-10%[10.9 µM]	16µM*	-12%
CC1=CC(=C2C(=O)c3ccccc3C2=O)C=C(C)O1	-20%	-10%	-11%
CC(=O)OC[C@H]1O[C@@H](O/N=C(\C)CCN2CCc3nc(-c4ccccc4)c(-c4ccccc4)cc3C2)[C@H](OC(C)=O)[C@@H](OC(C)=O)[C@H]1OC(C)=O	nt	12%[9.22 µM]	0%[9.22 µM]
Nc1ccc2oc(-c3ccc4nc[nH]c4c3)nc2c1	nt	14µM*	8.9µM*
c1csc(-c2nnc(-c3ccc(N4CCOCC4)cc3)o2)c1	-63%	13µM*	13µM*
SMILES	Imprint erasure	p53ts 39C kill	p53ts 32C tox
Cc1ccc(NC(=O)CSc2ncc(-c3ccccc3)[nH]2)cc1	-11%[10.9 µM]	-23%	8%
CC1=C(C(N)=O)C(c2cccc(Br)c2)n2nc(SCc3ccccc3)nc2N1 (stereo not drawn)	?	20%	-2%
Cc1cccc(-c2nc(CN3CCCC(C(=O)NCCc4ccc(Cl)cc4)C3)c(C)o2)c1 (stereo not drawn)	-13%[10.9 µM]	13µM*	?
CCOc1ccc(CCNC(=O)c2cc3c(=O)[nH]c4ccc(C)cc4c3s2)cc1OCC	-16%[10.9 µM]	-24%	-3%
CCc1nnc(NC(=O)c2ccc(S(=O)(=O)N(CC)Cc3ccccc3)cc2)o1	-21%	?	-16%
CCn1c(C)nc2cc(-c3nc4n(n3)Cc3ccccc3-4)ccc21	-97%	0.4µM*	0.32µM*
C=CCC1C=CC(OC(=O)OCC)C(COC(=O)OCC)O1 (stereo not drawn)	nt	3%[9.22 µM]	9%[9.22 µM]
Cc1ccc2c(c1)[C@H]1OCC[C@H]1[C@@H](c1ccncc1)N2	2%	11%	-4%
Cc1ccc2oc(-c3ccc(NC(=O)CCC(=O)O)cc3)nc2c1	-18%[10.9 µM]	16µM*	?
Fc1ccc(Nc2ncnc3onc(-c4ccc(Cl)cc4)c23)cc1Cl	-11%[10.9 µM]	-3%	6%
Cc1ccc(S(=O)(=O)n2c3ccccc3c3nnc(C(=O)c4ccccc4)nc32)cc1	nt	7%[9.22 µM]	11%[9.22 µM]
Cc1cc(F)ccc1OC1C=CC(c2ccc3c(c2)OCO3)OC1CO (stereo not drawn)	nt	-10%[9.22 µM]	-1%[9.22 µM]
O=C(Nc1cccc(Br)c1)c1cc(-c2ccc3c(c2)OCCO3)on1	-42%[10.9 µM]	?	?
Cc1ccc(Cl)cc1-n1ncc2c(N3CCN(Cc4ccccc4)CC3)ncnc21	-15%[10.9 µM]	20µM*	16µM*
CC(=O)c1ccc2c(c1)N(CCCN1CCC(CCO)CC1)c1ccccc1S2	-9%[16.8 µM]	nt	nt
C[C@@H](NCCc1ccc(O)cc1)[C@@H](O)c1ccc(O)cc1	4%	nt	nt
CCc1ccc(NC(=O)Cn2c(=O)n(CCc3ccccc3)c(=O)c3sc4ccccc4c32)cc1	-8%[10.9 µM]	-29%	3%
Cc1cccn2cc(-c3ccc(F)cc3)nc12	-82%	?	?
Cc1nn(CC(=O)N2CCC(C)CC2)c(=O)c2cc3sccc3n12	12%[10.9 µM]	17%	11%
O=C(NC1CCCC1)c1ccc(CSc2nc3cccnc3n2Cc2ccc(F)cc2)cc1	nt	nt	4%
O[C@@H](c1cc(-c2ccccc2)nc2c1ccc1ccccc12)[C@@H]1CCCCN1	nt	-8%[9.22 µM]	6%[9.22 µM]
Cc1cccc(OCC(=O)Nc2ccccc2C(=O)OCc2cc(=O)n3nc(C4CC4)sc3n2)c1	-10%[10.9 µM]	-25%	-6%
Cc1ccc(-c2nnc(-c3ccc4ccccc4c3)o2)cc1	-14%[10.9 µM]	-15%[9.22 µM]	-3%[9.22 µM]
CCCCN1C(=O)C(O)(CC(=O)c2ccc(CC)cc2)c2cc(Br)ccc21 (stereo not drawn)	6%[10.9 µM]	?	?
Cc1ccc(-n2ncc3c(N(C)Cc4ccccc4)ncnc32)cc1	-12%[10.9 µM]	16µM*	?
SMILES	Imprint erasure	p53ts 39C kill	p53ts 32C tox
COc1ccc(-c2cc(C(=O)OCC(=O)N3CCCC3)c3ccccc3n2)cc1	-43%	6.3µM*	13µM*
CCC1CCCCN1S(=O)(=O)c1ccc(C(=O)Nc2sc3c(c2C(N)=O)CCC3)cc1 (stereo not drawn)	-10%[10.9 µM]	9%	15%
COc1ccc2nc(NC(=O)c3nc(S(=O)(=O)Cc4ccccc4)ncc3Cl)sc2c1	-44%[10.9 µM]	5µM*	13µM*
CC(/C=C/c1cccc(Oc2ccc(F)cc2)c1)N(O)C(N)=O (stereo not drawn)	-13%	nt	nt
NCCC1([N+](=O)[O-])CCNCC1	-9%[10.9 µM]	-2%[9.22 µM]	0%[9.22 µM]
COc1cc(C(=O)Nc2ccc3c(c2)OCCO3)ccc1OC(F)F	-75%	13µM*	16µM*
CN(C(=O)c1cccc(N2C(=O)C3CC=CCC3C2=O)c1)C1CCCCC1 (stereo not drawn)	?	7%	-9%
O=C1N[C@@H](Cc2ccccc2)C(=O)N2CCCC12 (stereo partly drawn)	-11%[97.3 µM]	nt	nt
Nc1ccc(-c2nc3ccc(-c4nc5ccccc5o4)cc3[nH]2)cc1	-23%	0%	1%
